Screening results (PubChem BioAssay)
GPR151 ag – activators of human GPR151, primary screen, cell-based, PathHunter beta-arrestin, luminescence | G-protein coupled receptor 151 (Homo sapiens), Q8TDV0 | PathHunter beta-arrestin GPR151 cells | activation, % at 11.2 µM | 650,000 tested, 1% active; in the data active means activation above about 4.9%;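 further: 0% = median of compound wells and 100% = cells with positive control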
FBW7 act – FBW7 E3 ligase activators, primary screen, biochemical, AlphaScreen, human; normalized activity (activation), % at 26.1 µM; 650,000 tested, 0.13% active; AlphaScreen FBW7–phospho-cyclin E peptide binding, activator screen; in the data active means normalized activity above about 1.9%;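 further: purified mutant Fbw7 with reduced substrate affinity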
Target sequence (Q969H0 whole entry, looked up): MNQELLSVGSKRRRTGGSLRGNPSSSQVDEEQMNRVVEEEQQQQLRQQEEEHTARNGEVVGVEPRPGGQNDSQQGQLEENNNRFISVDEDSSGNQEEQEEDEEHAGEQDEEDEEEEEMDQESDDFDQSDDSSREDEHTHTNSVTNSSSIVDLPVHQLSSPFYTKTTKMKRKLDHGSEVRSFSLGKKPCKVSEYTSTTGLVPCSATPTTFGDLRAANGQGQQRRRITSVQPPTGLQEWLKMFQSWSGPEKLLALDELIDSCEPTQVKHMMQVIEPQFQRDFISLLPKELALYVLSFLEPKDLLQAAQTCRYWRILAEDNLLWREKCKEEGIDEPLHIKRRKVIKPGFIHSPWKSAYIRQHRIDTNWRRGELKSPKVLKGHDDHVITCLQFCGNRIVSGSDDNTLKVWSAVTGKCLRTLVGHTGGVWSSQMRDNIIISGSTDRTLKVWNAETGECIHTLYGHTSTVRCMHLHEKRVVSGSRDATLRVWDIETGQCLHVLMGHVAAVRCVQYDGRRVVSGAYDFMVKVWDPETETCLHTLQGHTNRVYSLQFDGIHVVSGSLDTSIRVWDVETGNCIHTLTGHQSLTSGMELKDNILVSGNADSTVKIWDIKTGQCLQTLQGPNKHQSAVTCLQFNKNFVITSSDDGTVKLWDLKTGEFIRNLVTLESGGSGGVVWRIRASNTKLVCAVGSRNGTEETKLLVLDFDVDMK
MITF inh – MITF inhibitors, primary screen, biochemical, AlphaScreen, human; Microphthalmia-associated transcription factor (Homo sapiens), O75030; AID 1259374, 2018; 650,000 tested, 0.91% active; inhibition, % at 2.6 µM; AlphaScreen MITF homodimerization, bead proximity signal; in the data active means inhibition above about 50%;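 further: 0% = vehicle wells with protein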
TEAD-YAP block – TEAD-YAP interaction inhibition, primary screen, TEAD-YAP interaction inhibitor project, luminescence, HEK-TIYL cells | TEAD-Gal4/YAP UAS-luciferase luminescence | inhibition, % at 9.12 µM | 640,000 tested, 1.4% active | AID 1259422, 2018; in the data active means inhibition above about 32%;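 further: 0% = median of test compound wells and 100% = reference inhibitor wells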
GPR151 conf act – GPR151 activators, triplicate retest, confirmation, cell-based, PathHunter beta-arrestin, luminescence; GPR151 PathHunter beta-arrestin cells, 90 min; % of EA-reagent control over plate median; shares compounds with GPR151 ag; 6,700 tested, under 10 active; AID 1508609, 2020; activation, % at 11.2 µM;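 active means mean percent activation across replicates above the confirmation screen cutoff of 4.91%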
GPR119 ag – GPR119 activators in beta-arrestin cells, counter-screen for GPR151 activator project, cell-based, PathHunter beta-arrestin, luminescence, triplicate | activation, % at 11.2 µM | 90 min; 0 = compound-well median, 100 = enzyme-acceptor control | shares compounds with GPR151 ag | AID 1508611, 2020 | 6,700 tested, 0.3% active;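 active means mean percent activation in the counterscreen above 29.09%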;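 further: counterscreen on off-target GPR119 to flag nonselective hits from the GPR151 activator screen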
An asterisk follows results filed as active; ! = not confirmed by another sample. Sampled rows, rich in hits. Any-hit rate of the full collection: about 3.5%.

Screening COc1ccc(C(=O)NC(=S)Nc2ccccn2)cc1OC returned GPR151 ag 1, FBW7 act 0, MITF inh -12 and TEAD-YAP block -27.
For COc1ccc(CNS(=O)(=O)c2ccc(Cl)c(OC)c2)cc1 the results were GPR151 ag 0, FBW7 act 0, MITF inh -8 and TEAD-YAP block -1.
Screening Cc1[nH]ncc1-c1ccc(NC(=O)C2COc3ccc(F)cc3C2)c(N(C)CCN(C)C)c1 (stereo not given) returned GPR151 ag -1, FBW7 act 0, MITF inh 6 and TEAD-YAP block 0.
Screening O=S(=O)(NC1CCN(Cc2ccccc2)CC1)c1ccc(F)c(F)c1 returned GPR151 ag 7.1*, FBW7 act 1, MITF inh 14, TEAD-YAP block 8, GPR151 conf act 1 and GPR119 ag -3.
Screening Cc1ccc2nc(-c3cccc(-c4nc5ccc(C)cc5o4)c3)oc2c1 returned GPR151 ag 0, FBW7 act 0, MITF inh -11 and TEAD-YAP block -46.
Screening Cc1cccc(C(=O)Oc2ccc(C)c(C)c2)c1 returned GPR151 ag 1, FBW7 act 0, MITF inh -22 and TEAD-YAP block 2.
For Cc1ccccc1S(=O)(=O)Cc1ccc(C(=O)NC2CCCCC2)o1 the results were GPR151 ag 7.1*, FBW7 act 0, MITF inh 6, TEAD-YAP block 13, GPR151 conf act 0 and GPR119 ag -9.
Screening CN(CC(=O)Nc1cccc(F)c1)CC(=O)Nc1ccc2c(c1)OC(F)(F)O2 returned GPR151 ag -2, FBW7 act 1, MITF inh -7 and TEAD-YAP block 14.
CC1CCCN(C(=O)NC2(C(F)(F)F)Oc3ccccc3O2)C1 (stereo not given) was read as GPR151 ag 5.7*, FBW7 act 0, MITF inh 7, TEAD-YAP block -15, GPR151 conf act 1 and GPR119 ag 7.
COCCCNC(=O)c1ccc(Sc2ccccc2Cl)c([N+](=O)[O-])c1 was read as GPR151 ag 3, FBW7 act 0, MITF inh 13 and TEAD-YAP block -2.
`Cc1cc(Cl)c(OCCCN2CCOCC2)c(Br)c1` gave GPR151 ag -1, FBW7 act 0, MITF inh 28 and TEAD-YAP block -7.
COCCCNc1nc2nonc2nc1N1CCN(CCOc2ccccc2)CC1 was read as GPR151 ag 7.2*, FBW7 act 0, MITF inh 1, TEAD-YAP block 8, GPR151 conf act 1 and GPR119 ag -1.
COC(=O)C1=C(NC(=O)COc2ccc(Cl)cc2)CCS1 was read as GPR151 ag 6.1*, FBW7 act 0, MITF inh -4, TEAD-YAP block 4, GPR151 conf act -1 and GPR119 ag -1.
`COc1ccc(CNc2nc3nc(C)c(C)c(=O)n3[nH]2)cc1` gave GPR151 ag 5.5*, FBW7 act 0, MITF inh -12, TEAD-YAP block -11, GPR151 conf act 1 and GPR119 ag 17.
Screening COC(=O)COc1ccc(/C=C(/C#N)c2ccc([N+](=O)[O-])cc2)cc1Br returned GPR151 ag 7.2*, FBW7 act 0, MITF inh 3, TEAD-YAP block 11, GPR151 conf act 0 and GPR119 ag 0.
For Cc1ccc2oc(-c3ccc(NC(=O)COc4ccc(Br)cc4)cc3O)nc2c1 the results were GPR151 ag 1, FBW7 act 0, MITF inh 10 and TEAD-YAP block -10.
For O=C(CC(C(=O)O)C1CCCO1)Nc1ccc(F)cc1 (stereo not given) the results were GPR151 ag -1, FBW7 act 0, MITF inh -13 and TEAD-YAP block -8.
Screening COc1cc(/C=N/N2C(C)CCCC2C)cc(Br)c1O (stereo not given) returned GPR151 ag 8.2*, FBW7 act 0, MITF inh -12, TEAD-YAP block 1, GPR151 conf act -1 and GPR119 ag -9.
For CCc1nc(NCCCCCO)c2nnn(Cc3ccccc3)c2n1 the results were GPR151 ag 0, FBW7 act 0, MITF inh 7 and TEAD-YAP block 0.
`O=C(CCCn1cccc1)Nc1ccc(F)cc1F` gave GPR151 ag 6.7*, FBW7 act 0, MITF inh 9, TEAD-YAP block 5, GPR151 conf act 0 and GPR119 ag 5.
Brc1cccc(CNCc2cccnc2)c1 was read as GPR151 ag 1, FBW7 act 0, MITF inh 16 and TEAD-YAP block 4.
For C=CCOC(=O)C1=C(C)NC(C)=C(C(=O)OCC=C)C1c1cccc(Oc2ccccc2)c1 the results were GPR151 ag 7.1*, FBW7 act 1, MITF inh 9, TEAD-YAP block 3, GPR151 conf act 0 and GPR119 ag -4.
Screening Cc1ccc(C)n1-c1ccc(Cl)cc1C(=O)O returned GPR151 ag 7.7*, FBW7 act -1, MITF inh 70*, TEAD-YAP block 8, GPR151 conf act -1 and GPR119 ag -9.
For O=[N+]([O-])c1cccc(C2SCCN2S(=O)(=O)c2ccc(I)cc2)c1 (stereo not given) the results were GPR151 ag 0, FBW7 act 0, MITF inh 3 and TEAD-YAP block -5.
CCn1c(SCC(=O)NC(C)C)nnc1-c1cccnc1 was read as GPR151 ag -1, FBW7 act 0, MITF inh 2 and TEAD-YAP block 7.
Screening CC1=NN(c2ccc(C)c(C)c2)C(=O)/C1=C/c1ccc(N2CCOCC2)cc1 returned GPR151 ag -1, FBW7 act 0, MITF inh 5 and TEAD-YAP block 2.
Screening Nc1c(Br)cc(Br)cc1CNC1CCC(O)CC1 (stereo not given) returned GPR151 ag 5.7*!, FBW7 act 0, MITF inh -14, TEAD-YAP block -1, GPR151 conf act 0 and GPR119 ag 7.
Screening Cc1c(Cl)cnc(NC(=O)CSc2cccc[n+]2[O-])c1Cl returned GPR151 ag 0, FBW7 act 0, MITF inh -4 and TEAD-YAP block -2.
